# According to ChEMBL document CHEMBL3988442, “University of Dundee, Small-Polar-MMV Screening Library” (2021):
# Screen size: about 48,000 compounds; about 13,000 (27%) showed an effect of 50% or more. This is one part of the list.
# Test system: Wolbachia pipientis
# Test: Anti-Wolbachia Cell-Based Screen
# Assay type: functional
# Parameters: scale not given: in the data most compounds retested in dose-response had high values
# Details: 5 µM
row,Structure (SMILES),Percent Effect [%]
1,CN1CCC2(C=C(C(=O)N(C)C)c3ccccc32)CC1,111.1
2,CN(C)c1ccc(C(O)CNS(=O)(=O)C2CC2)cc1 (centres undefined),-7.172
3,Cc1n[nH]c(C(=O)NCc2ccnc(OCC(F)(F)F)c2)c1Br,-11.41
4,Cn1cc(CN2CCC3(CCCN(Cc4ccccn4)C3)CC2)cn1,-1.039
5,O=C(O)C(F)(F)F.O=C(c1ccc2ccccc2n1)N1CCC2(CCN2c2ncccn2)C1 (centres undefined),82.49
6,CNS(=O)(=O)c1ccc(CN2CCCC2c2ccc(F)cc2)cc1 (centres undefined),-2.722
7,COCc1noc(C2(c3ccc(F)cc3)CC2)n1,1.348
8,O=C(O)C(F)(F)F.O=C1COC2(CCN(c3cccc(F)c3)CC2)CN1Cc1ccccn1,-8.645
9,O=C(CC1CCCC1)N1CCOC(c2nc(-c3ncccn3)no2)C1 (centres undefined),86.32
10,CC(=O)N1CCc2c(nc(-c3cccnc3)nc2N(C)CC(O)CO)C1 (centres undefined),-2.171
11,COCCn1cc(NCc2cccc3cn[nH]c23)cn1,-36.74
12,COC(=O)CC1CCN(C(=O)c2ccc(C)cc2)CC1,100
13,O=C(NC1CC1)[C@@]12CCO[C@@H]1CCN(Cc1ccc3c(c1)OCO3)C2.O=C(O)C(F)(F)F,117
14,CC(=O)N(C)CC(=O)Nc1cnc(-n2ccnc2C)nc1,9.823
15,COc1ccc(C2=CCN(C(=O)CN(C)Cc3ccoc3)CC2)cc1,39.3
16,CCC(Nc1nc(C2CCCC2)nc2c1cnn2C)c1ccncc1 (centres undefined),11.81
17,COc1ccc2c(ccn2CCC(=O)O)c1,-1.885
18,Cc1cccc(C(=O)N(CCCO)S(=O)(=O)c2cccs2)c1,-17.59
19,CCC(O)CNC(=O)c1cc(COc2ccc(OC)cc2Cl)[nH]n1 (centres undefined),4.505
20,N#Cc1cccc(NC2CC(=O)N(CCCc3ccccc3)C2)n1 (centres undefined),-4.151
21,Cc1cc(C(=O)NCC(O)CN2CCCC2=O)ccc1F (centres undefined),-5.14
22,COc1ccc(F)c(CN2CCCC(O)(CNC3CCCCC3)C2=O)c1 (centres undefined),-6.817

row,Structure (SMILES),Percent Effect [%]
1,CC(C(=O)NC1(C#N)CCCCC1)N1CCc2c(ncn2C)C1 (centres undefined),-1.256
2,Cc1cnn(CC2CCCN2C(=O)c2cc3ccccc3c(=O)[nH]2)c1 (centres undefined),122.8
3,O=C(NC[C@H]1OC[C@@H](NCc2ccccc2F)[C@@H]1O)Nc1ccccc1,-9.055
4,CCc1ncc(C(=O)N2CCC(O)(CN3CCOCC3)C(C)(C)C2)cn1 (centres undefined),21.42
5,Cc1ccc(-c2nc(C(=O)N3CCCCC3CNS(C)(=O)=O)cs2)cc1 (centres undefined),5.411
6,CC(C)Oc1ccc(NCc2ccc([S+](C)[O-])cc2)c(F)c1 (centres undefined),7.808
7,Cc1nccn1-c1ccc(C(C)NCc2cc[nH]n2)cc1 (centres undefined),-2.741
8,O=C(Cc1ccccc1Cl)NCCN1CCC(c2cccs2)CC1,167.3
9,COCCN(Cc1coc(-c2ccc(OC)cc2)n1)C1CC1,2.104
10,CC(C)NC(=O)N1CCN2C(=O)N(Cc3ccc(F)cc3)C[C@H]2C1,1.439
11,COc1cc(CNCCc2nc(C)cs2)cc2c1OCCO2.Cl,-10.19
12,Cc1ccc(N2CCCC(N(C)Cc3cc(C)on3)C2)nn1 (centres undefined),-10.05
13,Cc1cnn(CCCNC(=O)C2CCCCN2Cc2ccncc2)c1 (centres undefined),-11.5
14,O=C(O)C(F)(F)F.O=C(c1cscn1)N1CCC2(CCN(Cc3nccs3)CC2)C1,11.65
15,CC(C)NC(=O)CNC(=O)OC(C)(C)C,-14.72
16,CC(C)c1ocnc1C(=O)Nc1cccc(Cn2ccccc2=O)c1,74.78
17,CC(C)(C)OC(=O)CNC(=O)CCc1nnc(-c2ccsc2)o1,-11.15
18,COc1ccccc1OCc1nc(C(C)C)no1,-14.46
19,O=S(=O)(N1CCOCC1)N1CCOC(CCCc2ccccc2)C1 (centres undefined),5.354
20,O=C(O)[C@]12CCCN(Cc3ccccn3)[C@@H]1CCN(c1cnccn1)C2,-12.33
21,CCOc1ccccc1N1CCN(C(=O)NCc2cc[nH]n2)CC1,100.3
22,COc1cccc(N2CCN(Cc3nccn3C(C)C)CC2=O)c1,98.08

row,Structure (SMILES),Percent Effect [%]
1,CN(C)C(=O)N1CCN(C(=O)c2cccc(Cl)c2)CC2(CNC(=O)C2)C1 (centres undefined),-8.821
2,Cc1ccc(N2CCC3(CC2)CCN(C2CCOC2)CC3)nn1.O=C(O)C(F)(F)F (centres undefined),-7.269
3,CCc1oc(C(=O)NCCc2cc(O)nc(C)n2)cc1CN1CCCC1,-0.3531
4,OCC1CCCCN1CCCNCc1cc(O)c2cc(F)ccc2n1 (centres undefined),13.42
5,CN(CCS(=O)(=O)c1cc(Cl)ccc1Cl)CC(=O)Nc1ccc(F)cc1,-4.797
6,COCCN1CCN(C(=O)C(c2cccc(F)c2)N(C)C)CC1 (centres undefined),-2.953
7,CCN(CC)c1ncccc1CNC(=O)c1cnn(CC)c1,-6.3
8,Cn1ncc(C2CC(=O)NCc3nc4ccccn4c32)c1C1CC1 (centres undefined),1.817
9,CCO[C@@H]1CO[C@@]2(CCCN(Cc3scnc3C)C2)C1.O=C(O)C(F)(F)F,-0.3895
10,O=C1CCCN1Cc1nnc2n1CCN(Cc1ccco1)C2,88.52
11,Cc1ccc(CC2CCCN(S(C)(=O)=O)C2)nc1 (centres undefined),114.6
12,Cc1ccc(C(=O)N2CC(=O)N(Cc3ccco3)CC(O)C2)cc1 (centres undefined),118.6
13,CN(C)S(=O)(=O)N1CCC[C@]2(C[C@@H](Oc3ccccn3)CO2)C1.O=C(O)C(F)(F)F,-2.011
14,COCC1CC2(CCN(Cc3ccoc3)CC2)CN1Cc1ccccn1 (centres undefined),97.98
15,CCn1nc(C)c2c1cnn2CC(=O)NC(C)c1cccc(OC)c1 (centres undefined),108.9
16,O=C(C1COCCO1)N1CCN(CC(F)(F)F)c2ccccc21 (centres undefined),122.9
17,COCCNC(=O)NCC(C)c1ccccc1OC (centres undefined),-10.13
18,COc1ccc2c(C)c(C(=O)NCCCc3csc(N)n3)oc2c1,-14.38
19,Cc1nc(-c2ccccc2)sc1CNC1CCc2ncnn2C1 (centres undefined),88.63
20,Cc1nc(CN2CCCC2c2ccsc2)nc2ccccc12 (centres undefined),1.892
21,CSc1nccc(NCc2cc3n(n2)CCCN(S(C)(=O)=O)C3)n1,18.18
22,CCCS(=O)(=O)N1CCN(Cc2ccco2)CC1.O=C(O)C(=O)O,120.3

row,Structure (SMILES),Percent Effect [%]
1,CN(C)CCOCc1cncc2c1CCN(C(=O)C1CCOCC1)C2.O=C(O)C(F)(F)F.O=C(O)C(F)(F)F,112.9
2,CC(C)c1cc(C(=O)N(C)Cc2cccc3ncccc23)n(C)n1,-7.2
3,Cc1nc(N2CCOCC2)nc2c1CCN(C(=O)C1(C#N)CC1)CC2,-22.43
4,Cn1cc(C(=O)CC2CCCN2C(=O)c2cccc3ncccc23)cn1 (centres undefined),103.8
5,COc1ccc(Cc2ncc3c(n2)CN(C(=O)CN(C)C)C3)cc1,-15.7
6,CCCN(CCC)C(=O)c1cc(CN2CCC(O)CC2)on1,-23.18
7,CC(C)NC(=O)C1CCC2(CCN(c3ncccn3)CC2)CO1 (centres undefined),-6.885
8,CCOC(=O)c1coc(N2CCC(N3CCC(O)CC3)CC2)n1,-0.9238
9,Cc1noc(C)c1CN1CCC2(CC1)CC(Oc1cccnc1)CO2.O=C(O)C(F)(F)F (centres undefined),0.1924
10,CC1CCN(C(=O)[C@@H]2C[C@H]3OCC[C@H]3N(Cc3ccoc3)C2)CC1.O=C(O)C(F)(F)F,-6.203
11,CCc1nc(CNC(=O)Nc2ccc(C(=O)NC)cc2C)cs1,-1.988
12,Cc1nccn1Cc1nnc(C2CCCN(Cc3cccnc3)C2)n1C (centres undefined),-3.702
13,COCCNC(=O)NC(C)COc1ccc(F)cc1F (centres undefined),119.4
14,CCCS(=O)(=O)CCN1CCOC(c2ccsc2)C1 (centres undefined),-6.167
15,CCN(CC1CCOC1)C(=O)Nc1ccc(N2CCCC2)nc1 (centres undefined),-5.429
16,COCCCNC(=O)NCc1ccc(N2CCOC(C)C2)nc1 (centres undefined),-2.359
17,CCS(=O)(=O)c1ccc2oc([C@H]3CCN(Cc4ccccc4)C3)nc2c1,-9.259
18,O=C(O)C(F)(F)F.O=C1COC2(CCN(c3ncccn3)CC2)CN1,1.956
19,CCOC(=O)C1(Cc2cccc(OC)c2)CCN(Cc2ncc[nH]2)CC1,-0.1816
20,c1cc(CN2CCCN(c3ccc4cc[nH]c4n3)CC2)ccn1,-27.97
21,Cc1cc(NC(=O)Cc2ccccc2O)c[nH]c1=O,7.885
22,CN1CCN2CCN(C(=O)c3cc4ncc(CCO)cn4n3)CC2C1 (centres undefined),-4.032

row,Structure (SMILES),Percent Effect [%]
1,CC(C)COCCCNC(=O)NCC(O)c1cccc(F)c1 (centres undefined),93.97
2,Cc1ccc(C(=O)NCc2ccc(N3CCNC(=O)C3)c(F)c2)cc1,-3.953
3,CN(Cc1ccccc1)C1(C(=O)O)Cc2ccccc2C1,1.396
4,N#Cc1ccsc1C(=O)N1CCCCC1Cn1cccn1 (centres undefined),-3.499
5,COc1ccc(N2CCOCC3(CCCN(c4cnccn4)C3)C2)cc1 (centres undefined),-9.239
6,CCC(CNC(=O)Cn1ccnc1)Oc1cccc(F)c1 (centres undefined),0.7752
7,Cc1cccc(C2(CNC(=O)C(C)S(C)(=O)=O)CCCC2)c1 (centres undefined),0.1525
8,C[C@H](c1ccc(Cl)cc1)n1c(C2CC2)n[nH]c1=O,-27.24
9,COCCCN1CCN(C(=O)C(c2cccc(F)c2)N(C)C)CC1 (centres undefined),-8.976
10,COc1ccc(OC)c(C2CCN(C(=O)C3CCN(C(C)C)CC3)C2)c1 (centres undefined),-6.334
11,COCCN1CCc2c(c(COc3cccnc3)nn2C)C1.O=C(O)C(F)(F)F.O=C(O)C(F)(F)F,96.91
12,Cn1cc(CN(CC2(O)CNCCOC2)C2CCCCC2)cn1 (centres undefined),106.6
13,COC1CCN(C(=O)Cn2cccc(C(F)(F)F)c2=O)C1 (centres undefined),-0.2293
14,COc1cccc(CN(Cc2ccco2)Cc2[nH]cnc2C)c1.O=C(O)CC(O)(CC(=O)O)C(=O)O,156.3
15,COc1cccc(OC)c1C(C(=O)O)N(C)Cc1c(C)n[nH]c1C (centres undefined),-9.19
16,Cc1nn(C)c(C)c1OCC(=O)NCc1cccc(C(=O)O)c1,4.585
17,COCCS(=O)(=O)Nc1ccc(-n2nccc2C(F)(F)F)cc1,0.6513
18,COc1cc(F)ccc1N1CCN(Cc2nnc(C3CC3)o2)CC1,-5.388
19,COCCN(C)C[C@@H]1CN(C(=O)c2ccc(O)c(Cl)c2)C[C@@H]1CO,127.9
20,O=C(O)[C@@H]1CN(C(=O)c2ccc3[nH]nnc3c2)C[C@H]1c1ccccc1,101.1
21,Cc1cccc(COc2ccccc2C(=O)N2CCC(C(N)=O)CC2)c1,0.1214
